Screens from PubChem BioAssay.
CYP2C9 inhib: blockers of cytochrome P450 2C9 activity – biochemical, luminescence, ADME assay, primary screen; P11712; CYP2C9 Supersomes, luciferin-H conversion; inhibition, % at 5 µM; 96,000 tested, 20% active;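 active = blocking of liver enzyme CYP2C9 beyond about 50% at 5 µM, limit read from the data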
Target sequence (P11712 whole entry, looked up): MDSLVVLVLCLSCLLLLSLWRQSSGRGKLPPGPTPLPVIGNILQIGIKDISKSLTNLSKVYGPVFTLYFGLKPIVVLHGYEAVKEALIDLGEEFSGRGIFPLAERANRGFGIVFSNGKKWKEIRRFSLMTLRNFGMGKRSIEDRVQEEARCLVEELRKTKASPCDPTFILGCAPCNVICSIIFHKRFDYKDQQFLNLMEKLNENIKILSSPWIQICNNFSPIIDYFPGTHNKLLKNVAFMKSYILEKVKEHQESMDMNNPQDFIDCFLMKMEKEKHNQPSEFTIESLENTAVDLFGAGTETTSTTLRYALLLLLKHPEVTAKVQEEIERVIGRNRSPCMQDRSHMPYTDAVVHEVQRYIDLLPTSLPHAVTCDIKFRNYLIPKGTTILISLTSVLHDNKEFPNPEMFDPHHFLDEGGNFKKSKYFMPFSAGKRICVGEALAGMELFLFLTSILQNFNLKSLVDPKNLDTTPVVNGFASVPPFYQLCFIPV
CYP2C19 inhib: blockers of cytochrome P450 2C19 activity – biochemical, luminescence, ADME assay, primary screen; P33261; CYP2C19 Supersomes, luciferin-H EGE luminescence, 30 min; inhibition, % at 5 µM; 96,000 tested, 21% active; AID 778, 2007;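 active = CYP2C19 inhibition above a set limit at 5 µM in the primary screen, cut at about 50% in these data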;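 note: plate controls were negative control wells for no effect and 2.5 mM tranylcypromine positive control for full effect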
MRP reversal: reversal of MRP1-mediated doxorubicin resistance, primary screen, H69AR cells, doxorubicin co-treatment; H69AR cells + 2 uM doxorubicin, CellTiter-Glo, 72 h; 85,000 tested, 0.04% active; differential viability (reversal), % at 10 µM;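 active = viability drop by adding the cancer drug above about 55%, with treated viability meeting a 40% cutoff, limit read from the data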;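 note: viability without doxorubicin minus viability with 2 µM doxorubicin for each compound; larger differential means the compound sensitizes cells more to doxorubicin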
CYP2C9 act: human CYP2C9 activators, primary screen, biochemical, luminescence. recombinant CYP2C9, luciferin-H conversion; stronger effect = higher value; factor 1 = untreated enzyme, 0 = blocked. activation factor at 5 µM. 96,000 tested, 1.4% active. AID 1024, 2008;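 active = activation factor of 2 or more for CYP2C9 at a 5 µM dose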;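 note: 0 = sulfaphenazole-blocked wells and 1 = vehicle-only wells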
MRP-1 activ: H69AR viability gain despite doxorubicin, primary screen, MRP-1 activator project, H69AR cells, CellTiter-Glo | viability rescue | viability increase, % at 10 µM | 140,000 tested, 0.61% active;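 active = viability gain under doxorubicin at or above a set limit, the compound median plus 3 SD, cut at about 4.7% in these data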;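 note: MRP-1 overexpressing cells given doxorubicin 25 µM after compound pretreatment; 18-22 h compound pretreatment then 72 h with doxorubicin before readout; 0% = doxorubicin-only wells and 100% = vehicle-treated cells without doxorubicin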
CYP2C19 act: human CYP2C19 activators, primary screen, biochemical, luminescence | Cytochrome P450 2C19 (Homo sapiens), P33261 | recombinant CYP2C19, luciferin-H EGE luminescence; stronger effect = higher value; 0 = fully inhibited enzyme, 1 = untreated enzyme | activation factor at 5 µM | 96,000 tested, under 10 active;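 active = activation factor of at least 2 at 5 µM in the primary screen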;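 note: 0 = wells with 2.5 mM tranylcypromine and 1 = vehicle-only wells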
The depositor's hits bear a star; nt = no result given. Rows were chosen to be rich in hits. Some 21% of all compounds tested hit in one or more screens of this group.

SMILES	CYP2C9 inhib	CYP2C19 inhib	MRP reversal	CYP2C9 act	MRP-1 activ	CYP2C19 act
COC(=O)c1cc(NC(=O)Cc2ccccc2[N+](=O)[O-])cc(C(=O)OC)c1	79.0*	-6.1	nt	0.2	-1.2	1.1
CC(C)NC(=O)Nc1cccs1	nt	nt	-19.9	nt	-3.3	nt
O=C(NC1CCCCC1)C12CC3CC(C1)CC(n1cncn1)(C3)C2	-0.1	-5.0	nt	1	-2.9	1.1
CCOC(=O)N1CCN(Cc2nc3c(c(=O)n(C)c(=O)n3C)n2Cc2cccc(C)c2)CC1	67.4*	85.6*	37.4	0.3	-1.1	0.1
CCC(C(=O)N1CCN(c2ccccc2OC)CC1)c1ccccc1 (stereo not given)	nt	nt	nt	nt	-3.5	nt
CCCCCn1c(CN2CCN(c3cc(Cl)ccc3C)CC2)nc2c1c(=O)[nH]c(=O)n2C	24.4	14.9	-24.1	0.8	-3.3	0.9
O=C(Cn1nnc(-c2ccncc2)n1)NCCc1ccccc1	72.1*	72.6*	-5.9	0.3	-0.8	0.3
O=C(CCN1CCc2ccccc2C1)Nc1ccccc1	60.5*	91.4*	-6.7	0.4	-2.0	0.1
COc1cc2c(cc1OC)C(c1ccc(-c3ccccc3Cl)o1)=NCC2	61.8*	31.5	-5.4	0.4	-2.6	0.7
O=C(Cn1cc(C(F)(F)F)ccc1=O)N/N=C/c1ccc(Cl)cc1	nt	nt	nt	nt	0.6	nt
COC(=O)c1ccc(Cn2c(O)c(N=O)c3ccccc32)o1	42.9	46.1	2.4	0.6	1.5	0.5
Cc1nnc(SCCc2ccccc2)[nH]c1=O	55.8*	20.3	5.9	0.4	0.8	0.8
Cc1cccc(NC(=O)c2cc(NC(=O)C3CCCCC3C(=O)O)ccc2N2CCCCC2)c1 (stereo not given)	nt	nt	-16.5	nt	-4.6	nt
COC(=O)C1C(=O)C2=C(CC1C)NC(C)=C(C(=O)OCc1ccc(OC)cc1)C2c1ccc(C)o1 (stereo not given)	79.6*	60.7*	1.0	0.2	-0.6	0.4
CCN(C1CCCCC1)S(=O)(=O)c1ccc(S(=O)(=O)NCc2ccncc2)cc1	100.1*	83.8*	11.3	0	-0.7	0.2
O=C(COC(=O)C1CC2C=CC1C2)NCc1ccccc1Cl (stereo not given)	nt	nt	nt	nt	-2.4	nt
Cc1ccc(S(=O)(=O)Oc2ccc(/C=C(/NC(=O)c3ccccc3)C(=O)Nc3ccccc3)cc2)cc1	58.7*	33.3	-8.5	0.4	-5.8	0.7
COc1cc([C@H]2[C@@H]3CCCC[C@]3(O)CCN2CC(=O)Nc2ccc(C)cc2C)ccc1O	32.4	17.4	-13.6	0.7	-1.8	0.8
Cc1cc(C)c(S(=O)(=O)N(C)CC(N)=O)c(C)c1	-38.0	-9.5	33.9	1.4	-0.2	1.1
CCCCOc1ccc(S(=O)(=O)n2c(C)nc3ccccc32)cc1	67.0*	39.2	1.1	0.3	-1.5	0.6
CCn1nc(NC(=O)c2ccncc2)c2cc3cc(C)ccc3nc21	nt	nt	nt	nt	-2.8	nt
Cc1ccc(N2CCN(C(=O)c3ccccc3Br)CC2)c(C)c1	62.3*	98.2*	15.2	0.4	0.9	0
O=C(/C=C/Nc1ccc([N+](=O)[O-])cc1Br)c1cccc2ccccc12	nt	nt	nt	nt	0.3	nt
Clc1ccc(Sc2ccc(/C=N/n3cnnc3)o2)cc1	48.1	77.4*	22.7	0.5	-1.9	0.2
O=C(O)/C=C/C(=O)Nc1ccccc1C(=O)Nc1ccccc1	3.7	-48.3	10.9	1	1.7	1.5
Cc1noc(C)c1CSc1ccccc1C(=O)Nc1nccs1	31.9	76.1*	0.4	0.7	-0.6	0.2
